Assay results published in PubChem BioAssay (NCI).
About 79,000 compounds went through this panel and 15% of them were active in at least one assay; those are over-represented in the sample as a whole. Values without a mark were called inactive. Rule as the data show it: active = growth inhibition above about 70%; inactive = the rest. Where a SMILES comes first, the peptide text is derived from it. The star is where a group is joined. Cbz = O=C(OCc1ccccc1)*

Assay: NCI Yeast Anticancer Drug Screen. Data for the cln2 rad14 strain (AID 165);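 also: 0% = growth equal to vehicle treated cultures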
Conditions: S. cerevisiae cln2 rad14 strain, at 50.0 µM, active compounds read high
How it was run: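 Relative to vehicle controls, growth inhibition of compound-treated cln2 rad14 yeast was recorded.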

| Compound | growth inhibition [%] |
| --- | --- |
| O=C1c2ccccc2Cc2ccccc21 | -19.4 |
| O=[N+]([O-])C(C(Cl)=C(Cl)Cl)=C(N1CCCCC1)N1CCCCC1 | -22.1 |
| CC1(C)C=Cc2c(cc(O)c3c(=O)c4cc(Cl)ccc4[nH]c23)O1 | -18.1 |
| CC(O)(C(=O)O)C(NC(=O)c1ccccc1)C(=O)O (stereo not given) | 6.3 |
| CC(C)COC(=O)c1cc(O)[nH]c(=O)c1 | -40.1 |
| CCOC(=O)CCC(NC(=O)C(CCC(=O)O)NC(=O)OCc1ccccc1)C(=O)OCC (stereo not drawn) (Cbz-Glu-Glu(OEt)-OEt; configuration not given here) | -13.4 |
| NC(C(=O)O)C1C=CCCC1 (stereo not given) | -57.3 |
| CC1(C)OC(=O)ON(Cc2ccccc2)C1=O | 2.35 |
| CCOC(=O)C1=C(C(=O)c2ccc(OC)cc2)C(c2ccc(OC)c(OC)c2)C(C(=O)c2ccc(OC)cc2)=C(C(=O)OCC)N1 | -24.6 |
| CN1CCc2sccc2C(c2ccccc2)O1 (stereo not given) | 0.65 |
| COc1ccc(N2C(=O)/C(=C\c3ccc(N(CCC#N)CCC#N)cc3)N=C2COc2ccccc2)cc1 | 8.7 |
| CCCC(C)C1(CC)NC(C)(C)CC(C)O1 (stereo not given) | -29.4 |
| CC(C)COP(C)(=O)C(N)(C(F)(F)F)C(F)(F)F (stereo not given) | 25.8 |
| N#CC1C(=O)NC(=O)C(C#N)C12CCCC2 (stereo not given) | -22.2 |
| O=c1oc2ccccc2c(O)c1[N+](=O)[O-] | 2.7 |
| O=C1O[C@@H]2C3COC(O)[C@](O)(O3)[C@@H]2/C1=C\c1ccc(O)cc1 (stereo not given in full) | 5.25 |
| CC(=O)/C(C)=C\C1C(C)=CCCC1(C)C (stereo not given) | -23.3 |
| CCN(CC)c1ccc2c(c1)C(O)c1ccccc1-2 (stereo not given) | -12.4 |
| CCN(CC)CCN(C)C(O)(C(=O)c1ccccc1)C1CCCC1 (stereo not given) | -4.35 |
| C/C(Cc1ccccc1)=N\NS(=O)(=O)c1ccc(C)cc1 | 8.85 |

| Compound | growth inhibition [%] |
| --- | --- |
| O=C1C(=S)Nc2cccc(F)c21 | -3.65 |
| CCOC(=O)NC(=Cc1ccccn1)c1ccc(Cl)cc1 (mixture of isomers) | -0.7 |
| O=C(Nc1cccc2ccccc12)OC1CCCC1 | -53.7 |
| CCCCCCC(C)C(C#N)C(=O)OCC (stereo not given) | -4.15 |
| CCCCNc1ccc([N+](=O)[O-])cc1[N+](=O)[O-] | 6.55 |
| CCCCOC(=O)C1(C(=O)OCCCC)CC1 | 1.6 |
| C1CSCCSCCSCCS1 | -12.4 |
| CCN(CC)C(=N)N | -34.2 |
| CC=C/C=C/[C@@H]1O[C@](O)([C@H](CC)C(=O)NC/C=C/C=C(\C)[C@@H](OC)[C@@H](C)[C@@H]2O[C@H](/C=C/C=C/C=C(\C)C(=O)c3c(O)cc[nH]c3=O)[C@H](O)[C@@H]2O)[C@H](O)[C@H](O)C1(C)C | 36.2 |
| CCOC(=O)C(/C(=N\NC(=O)OC)C(=O)Nc1cc(OC)ccc1OC)c1cnc2ccccc2n1 (stereo not given) | 18.8 |
| [Cl][Pt+2][Cl].[NH-]C(CO)C([NH-])CO (stereo not given) | -15.8 |
| Cn1nc(-c2ccccc2)c(C(=O)/C=C/c2ccc(F)cc2)c(N2CCCCC2)c1=O | 28.2 |
| NC(=O)c1ccc2c(ccc3ccccc32)c1 | -36 |
| CC12CCC(=O)C=C1CCC1C2C(=O)CC2(C)C1CCC2(O)C(=O)Cn1c(=O)[nH]cc(F)c1=O (stereo not given) | 5.65 |
| COC12OCCN(C)C1=CC(=O)C1N=NCC12 (stereo not given) | 8.3 |
| O=C(N/N=C/c1ccccc1)c1c(F)c(F)c(F)c(F)c1F | 12.2 |
| O=C/C=C/N=c1ccn(O)cc1 | -2.1 |
| COC(=O)CCCC(NC(=O)c1ccc([N+](=O)[O-])cc1)C(=O)OC (stereo not given) | 5.45 |
| O=[N+]([O-])c1ccc(N/N=C2\C=CCCC2)c([N+](=O)[O-])c1 | 15.3 |
| CCCCCCCNC1=C(O)c2ccccc2C(=O)C1=O | -44.2 |

Assay: NCI Yeast Anticancer Drug Screen. Data for the bub3 strain (AID 167)
Conditions: S. cerevisiae bub3 mutant strain, at 50.0 µM, active compounds read high
How it was run: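 Readout: yeast growth inhibition, expressed relative to vehicle-only wells. The test organism is a mutant strain from a panel with lesions in DNA repair or checkpoint genes.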

| Compound | growth inhibition [%] |
| --- | --- |
| O=C1c2ccccc2Cc2ccccc21 | 16.4 |
| O=[N+]([O-])C(C(Cl)=C(Cl)Cl)=C(N1CCCCC1)N1CCCCC1 | -19.4 |
| CC1(C)C=Cc2c(cc(O)c3c(=O)c4cc(Cl)ccc4[nH]c23)O1 | -15 |
| CC(O)(C(=O)O)C(NC(=O)c1ccccc1)C(=O)O (stereo not given) | 11.1 |
| CC(C)COC(=O)c1cc(O)[nH]c(=O)c1 | -15.5 |
| CCOC(=O)CCC(NC(=O)C(CCC(=O)O)NC(=O)OCc1ccccc1)C(=O)OCC (stereo not drawn) (Cbz-Glu-Glu(OEt)-OEt; configuration not given here) | 0.05 |
| NC(C(=O)O)C1C=CCCC1 (stereo not given) | -27.2 |
| CC1(C)OC(=O)ON(Cc2ccccc2)C1=O | 3.3 |
| CCOC(=O)C1=C(C(=O)c2ccc(OC)cc2)C(c2ccc(OC)c(OC)c2)C(C(=O)c2ccc(OC)cc2)=C(C(=O)OCC)N1 | -23 |
| CN1CCc2sccc2C(c2ccccc2)O1 (stereo not given) | 17.2 |
| COc1ccc(N2C(=O)/C(=C\c3ccc(N(CCC#N)CCC#N)cc3)N=C2COc2ccccc2)cc1 | -1.35 |
| CCCC(C)C1(CC)NC(C)(C)CC(C)O1 (stereo not given) | 4.9 |
| CC(C)COP(C)(=O)C(N)(C(F)(F)F)C(F)(F)F (stereo not given) | 40.1 |
| N#CC1C(=O)NC(=O)C(C#N)C12CCCC2 (stereo not given) | 10.9 |
| O=c1oc2ccccc2c(O)c1[N+](=O)[O-] | -7.15 |
| O=C1O[C@@H]2C3COC(O)[C@](O)(O3)[C@@H]2/C1=C\c1ccc(O)cc1 (stereo not given in full) | 8.45 |
| CC(=O)/C(C)=C\C1C(C)=CCCC1(C)C (stereo not given) | -14.8 |
| CCN(CC)c1ccc2c(c1)C(O)c1ccccc1-2 (stereo not given) | 14.4 |
| CCN(CC)CCN(C)C(O)(C(=O)c1ccccc1)C1CCCC1 (stereo not given) | 0.45 |
| C/C(Cc1ccccc1)=N\NS(=O)(=O)c1ccc(C)cc1 | 1.1 |

| Compound | growth inhibition [%] |
| --- | --- |
| O=C1C(=S)Nc2cccc(F)c21 | 43.7 |
| CCOC(=O)NC(=Cc1ccccn1)c1ccc(Cl)cc1 (mixture of isomers) | 4.25 |
| O=C(Nc1cccc2ccccc12)OC1CCCC1 | 6.35 |
| CCCCCCC(C)C(C#N)C(=O)OCC (stereo not given) | -16.6 |
| CCCCNc1ccc([N+](=O)[O-])cc1[N+](=O)[O-] | 41.9 |
| CCCCOC(=O)C1(C(=O)OCCCC)CC1 | -3.75 |
| C1CSCCSCCSCCS1 | -0.4 |
| CCN(CC)C(=N)N | -22 |
| CC=C/C=C/[C@@H]1O[C@](O)([C@H](CC)C(=O)NC/C=C/C=C(\C)[C@@H](OC)[C@@H](C)[C@@H]2O[C@H](/C=C/C=C/C=C(\C)C(=O)c3c(O)cc[nH]c3=O)[C@H](O)[C@@H]2O)[C@H](O)[C@H](O)C1(C)C | 29.9 |
| CCOC(=O)C(/C(=N\NC(=O)OC)C(=O)Nc1cc(OC)ccc1OC)c1cnc2ccccc2n1 (stereo not given) | 15.4 |
| [Cl][Pt+2][Cl].[NH-]C(CO)C([NH-])CO (stereo not given) | -27.9 |
| Cn1nc(-c2ccccc2)c(C(=O)/C=C/c2ccc(F)cc2)c(N2CCCCC2)c1=O | 4.1 |
| NC(=O)c1ccc2c(ccc3ccccc32)c1 | -1.8 |
| CC12CCC(=O)C=C1CCC1C2C(=O)CC2(C)C1CCC2(O)C(=O)Cn1c(=O)[nH]cc(F)c1=O (stereo not given) | -0.85 |
| COC12OCCN(C)C1=CC(=O)C1N=NCC12 (stereo not given) | -0.3 |
| O=C(N/N=C/c1ccccc1)c1c(F)c(F)c(F)c(F)c1F | 0.6 |
| O=C/C=C/N=c1ccn(O)cc1 | 4.25 |
| COC(=O)CCCC(NC(=O)c1ccc([N+](=O)[O-])cc1)C(=O)OC (stereo not given) | 13.7 |
| O=[N+]([O-])c1ccc(N/N=C2\C=CCCC2)c([N+](=O)[O-])c1 | -12.6 |
| CCCCCCCNC1=C(O)c2ccccc2C(=O)C1=O | 12.3 |
